HTT prom inh = inhibitors of huntingtin promoter activity; HEK293 HTT promoter firefly luciferase reporter, 24 h; Potency, µM (series often up to 57.5 µM), for the others: at the highest dose activity change, negative = inhibition, hits mostly inhibitors; actives 0.93% (n = 48,000); AID 1508623; also: potency is read from the fitted curve at half-maximal effect; nearly all actives have a fitted effect of over 50% in size
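HEK293 Fluc reporter, 2,500 cells/well, 24 h pre-culture; cpds up to 57.5 uM final, 24 h 37 degrees C; Dual-Glo, 10 min RT; normalized vehicle = 0%, zero RLU = -100%.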
GALC G270D up = galactocerebrosidase G270D activity enhancement, cell-based | 145M-Twi-hGALC-G270D cells (Twitcher mouse brain line with human GALC G270D), HMU-beta-Gal fluorescence, 48 h | Potency, µM (titrated, usually from 57.5 µM), actives largely listed as activators | actives 0.1% (n = 45,000) | AID 1159614; also: potency is read from the fitted curve at half-maximal effect; 0% is about no effect; nearly all actives have a fitted effect of over 65% in size
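Fluorescence readout: HMU-β-gal cleavage by mutant GALC (0.1 mM final, citrate/phosphate pH 5.2 with 1 mg/mL taurocholate), stopped with carbonate/bicarbonate plus Triton X-100. Cells: murine Twitcher 145M-Twi expressing human G270D GALC; qHTS for activators.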
DRV1 agonist = activates human resolvin D1 receptor GPR32. CHO-K1 GPR32 beta-arrestin PathHunter luminescence, 90 min; zero percent set by DMSO-only wells. activation, % at 76.9 µM. actives 2.5% (n = 48,000);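 active = activation of at least 60% and not above a set upper limit, about 1 call in 100 departs from these limits; inconclusive = activation of 40% to 60%, or above that upper limit; inactive = activation under 40%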; also: 0% is about no effect
Target sequence (O75388 whole entry, looked up): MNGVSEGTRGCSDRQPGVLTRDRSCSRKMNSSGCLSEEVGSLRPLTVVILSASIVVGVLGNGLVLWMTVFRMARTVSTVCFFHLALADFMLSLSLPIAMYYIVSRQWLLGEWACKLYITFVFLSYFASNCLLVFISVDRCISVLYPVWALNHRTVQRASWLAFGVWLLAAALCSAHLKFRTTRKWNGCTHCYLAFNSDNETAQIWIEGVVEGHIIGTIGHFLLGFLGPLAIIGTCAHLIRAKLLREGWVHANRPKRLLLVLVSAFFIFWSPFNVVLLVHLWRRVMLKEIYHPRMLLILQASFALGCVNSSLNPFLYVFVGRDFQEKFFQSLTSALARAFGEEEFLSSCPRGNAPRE
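Beta-arrestin recruitment read-out: luminescence from complemented beta-Gal in CHO-K1 GPR32 PathHunter cells, measured 1 h after detection reagent at ambient temperature following 90 min compound exposure at 37 °C; DMSO served as basal (EC0) control.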
FH mod = Identification of activators of human fumarate hydratase by quantitative high-throughput screening | Fumarate hydratase, mitochondrial (Homo sapiens), P07954 | FH coupled MDH/diaphorase resazurin fluorescence, 15 min | Potency, µM (series often up to 79.9 µM), for the others: at the top dose activity change, negative = inhibition, hits mostly inhibitors | actives 0.22% (n = 54,000) | AID 1347055, 2019; also: potency is read from the fitted curve at half-maximal effect; % is scaled to controls: 0 for no effect and ±100 for the full control effect; the screen sought activators but most active calls are inhibition curves; nearly all actives have a fitted effect of over 45% in size
NTMT1 inh = NTMT1 methyltransferase inhibition | NTMT1 MTase-Glo SAH luminescence, purified enzyme | Potency, µM (top dose mostly 114 µM), for the others: top-dose activity change, negative = inhibition, hits mostly inhibitors | actives 2.5% (n = 59,000);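 also: potency is read from the fitted curve at half-maximal effect; plate controls were DMSO vehicle for no effect and no enzyme for full effect; nearly all actives have a fitted effect of over 65% in size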
HTT-AS promoter = activators of huntingtin-antisense promoter activity. Potency, µM (titrated, usually from 57.5 µM), for inactives: at the highest dose activity change, positive = activation, hits mostly activators. actives 0.24% (n = 48,000). HEK293 HTT-AS promoter firefly luciferase reporter, 24 h; response scale: percent change from vehicle, -100% = no light. AID 1508624; also: potency is read from the fitted curve at half-maximal effect; nearly all actives have a fitted effect of over 55% in size
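Firefly luciferase signal from promoter-reporter HEK293 cells was scaled between vehicle (0%) and zero RLU (-100%). Compounds were tested at final concentrations of up to 57.5 uM over 24 h at 37 degrees C. PTC124 at 50 uM final served as control inhibitor.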
Active calls of the source: *; i = inactive; ? = inconclusive; · = no result given; ! = a repeat was not active; [ ] = remark or other dose. Compounds with a hit are over-represented: about 4.7% of the library has one in this group of screens. Unless noted, calls follow the shape of the dose curve; as a rule, active = well fitted curve in the direction sought with a large enough effect; inconclusive = small, poorly fitted or top-dose-only effect, or another doubt; inactive = no such curve, though single readings can be large; an effect the other way counts as inactive or inconclusive.

SMILES	HTT prom inh	GALC G270D up	DRV1 agonist	FH mod	NTMT1 inh	HTT-AS promoter
Oc1ccc(CNc2ccccn2)c2cccnc12	·	·	·	·	9%	·
O=S(=O)(NCC(Nc1ccc(Cl)cc1)c1ccccc1)c1ccccc1 (stereo not given)	?	i	109*	?	12%	-23%
Nc1nc(Nc2ccc(S(N)(=O)=O)cc2)n(C(=S)Nc2c(F)cccc2F)n1	·	·	·	12%	18%[57.5 µM]	·
CC(C)(C)c1ccc(-c2nc(SCCCOc3ccccc3)n3[nH]c(=O)cc3n2)cc1	-27%	i	-20	?	?	-27%
O=C(Nc1cccc(Cl)c1)C1CCN(S(=O)(=O)Cc2ccccc2)CC1	·	·	115*	·	·	·
CCC(C)(NC(=O)C(CCC(N)=O)NC(=O)C1CC(O)CN1C(=O)C(C)(C)NC(=O)C(C)(C)NC(=O)C(CC(C)C)NC(=O)CNC(=O)C(NC(=O)C(C)(C)NC(=O)C(C)(C)NC(=O)C(C)(C)NC(=O)C(Cc1ccccc1)NC(C)=O)C(C)C)C(=O)N1CC(O)CC1C(=O)NC(C)(C)C(=O)NC(CO)Cc1ccccc1 (stereo not given)	·	·	·	-5%[13.5 µM]	-17%[6.45 µM]	·
N=c1n(CCO)c2ccccc2n1CCOc1ccc(F)cc1	·	·	12	·	·	·
CC(=O)c1ccc(C(=O)Nc2nnc(-c3ccco3)o2)cc1	·	·	·	·	3%	·
N#Cc1c(-n2ncnc2-c2ccccc2C(F)(F)F)sc2c1CCCCC2	1.1µM*	i	-13	-15%	-2%	-53%
Cc1ccc(NC(=O)c2ccc(C)c(S(=O)(=O)N3CCCCCC3)c2)cc1	?	i	39	?	-2%	-19%
COc1cccc(-c2cc(=O)c3ccccc3o2)c1N	34%	·	-11	-3%	18%	?
O=[S+]([O-])(Nc1ccccc1)c1ccc(NCc2ccc(Cl)cc2O)cc1	·	·	·	·	11%	·
CC(OC1OCCN(Cc2n[nH]c(=O)[nH]2)C1c1ccc(F)cc1)c1cc(C(F)(F)F)cc(C(F)(F)F)c1 (stereo not given)	·	·	·	-17%	-6%[57.5 µM]	·
NCCCC[C@H](NC(=O)[C@@H](NC(=O)[C@H](Cc1c[nH]c2ccccc12)NC(=O)[C@H](CCCCN)NC(=O)[C@H](CCCCN)NC(=O)[C@H](Cc1c[nH]c2ccccc12)NC(=O)[C@H](Cc1c[nH]c2ccccc12)NC(=O)[C@H](CCCCN)NC(=O)[C@@H](N)CCCCN)C(c1ccccc1)c1ccccc1)C(N)=O	·	·	·	·	22µM*	·
O=[S+]([O-])(Nc1cnc2ccccc2c1)c1ccc(NCc2ccc(Cl)cc2O)cc1	·	·	·	·	0%[57.5 µM]	·
O=c1[nH]cnc2nc[nH]c12	20%	i	82*	-2%[53.3 µM]	22µM*	5%
CCOC(=O)[C@H](CCc1ccccc1)N[C@@H](C)C(=O)N1C2CCCCC2C[C@H]1C(=O)O (stereo not given in full)	·	·	·	21%	-19%[57.5 µM]	·
O=C1CC(c2nc(-c3ccccc3)no2)CN1c1ccccc1 (stereo not given)	0%	i	65*	-27%	3%	9%
c1cncc(-c2ccc(CNc3nc(N4CCCC4)nc4ccccc34)cc2)c1	·	·	·	·	40µM*	·
COc1ccc(NS(=O)(=O)c2ccc3nc(-c4ccccc4)[nH]c3c2)cc1	?	i	116*	-25%	-4%	-35%
COCCCNC(=O)Cn1c(=O)n(Cc2ccc(C(=O)NCc3ccc(C)cc3)cc2)c(=O)c2ccccc21	3%	i	98*	-8%	79µM*	-14%
O=c1onc2cnc3ccccc3n12	·	·	68*	-10%[53.3 µM]	·	·
NC(=O)C1CCN(c2ncc(Br)s2)CC1	·	·	·	·	40µM*	·
CNC(=O)CN1CCC(Oc2cc3c(Nc4cccc(Cl)c4F)ncnc3cc2OC)CC1	?	·	·	8%	35µM*	-26%
NC(N)=NN=C(/C=C/c1ccc([N+](=O)[O-])o1)/C=C/c1ccc([N+](=O)[O-])o1	?	i	-26	-4%[53.3 µM]	40µM*	-80%
CCc1ccccc1NC(=O)Nc1nnc(N2CCCC2)s1	-13%	i	-1	4%	11%	9%
COc1ccccc1C(=O)N1CCC(c2noc(-c3ccc(S(=O)(=O)N4CCCC4)cc3)n2)CC1	25µM*	i	9	-11%	7%	-41%

Screening results from PubChem.
